NALP3 yeast inh: NALP3 inhibition in yeast; actives 0.39% (n = 330,000); Yeast reconstituted NLRP3/ASC/caspase-1, beta-gal luminescence, 24 h; inhibition, % at 10 µM;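 active = inhibition of 50% or more; inactive = inhibition below 50%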;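 also: plate controls were induced DMSO wells for no effect and uninduced yeast grown without galactose for full effect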
tim10-1 inh: inhibits growth of tim10-1 mutant yeast; S. cerevisiae tim10-1 ts strain growth, BacTiter-Glo, 24 h; inhibition, % at 20 µM; actives 2.2% (n = 330,000); AID 463190;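 active = inhibition of at least 40%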;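 also: mutant grown at 25 °C; 0% = DMSO wells with yeast and 100% = wells holding no yeast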
NALP1 yeast inh: NALP1 inhibition. S. cerevisiae NALP1/ASC/caspase-1 growth, X-gal OD620, 72 h. inhibition, % at 10 µM. actives 0.61% (n = 280,000). AID 2071; in the data active = inhibition mostly above about 24%, no sharp cut-off; inactive = mostly below about 32%
tim23-1 inh: tim23-1 yeast growth inhibition; S. cerevisiae tim23-1 growth, BacTiter-Glo luminescence, 24 h; inhibition, % at 20 µM; actives 1.3% (n = 330,000); AID 463212;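 active = growth inhibition of the mutant yeast at or above 50%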;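 also: temperature-sensitive mutant grown at 25 °C; plate controls were DMSO-treated mutant yeast for no effect and medium wells lacking yeast for full effect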
TIM10 inh: TIM10 yeast growth inhibition; S. cerevisiae TIM10 strain growth, BacTiter-Glo luminescence, 24 h; inhibition, % at 10 µM; actives 1.4% (n = 330,000);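 active = inhibition of 40% or more at the single tested concentration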;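 also: wild-type TIM10 isogenic control strain grown at permissive 25 °C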
tim10-1 confirm: tim10-1 yeast growth inhibition, confirmed; shares compounds with tim10-1 inh; S. cerevisiae tim10-1 ts strain growth, BacTiter-Glo, 24 h; actives 56% (n = 7,400); AID 463213; inhibition, % at 20 µM;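 active = inhibition of yeast growth at or above a set limit in either of two repeat tests at 20 µM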;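 also: tim10-1 mutant grown at permissive 25 °C to find synthetic lethal compounds; 0% = DMSO yeast wells and 100% = medium wells without yeast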
TIM10 conf: TIM10 yeast growth inhibition, confirmed | inhibition, % at 10 µM | actives 63% (n = 4,600) | shares compounds with TIM10 inh | S. cerevisiae tim10 strain growth, BacTiter-Glo luminescence, 24 h;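 active = inhibition of yeast growth at or above a set limit in either of two replicates at 10 µM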;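 also: this counterscreen used the strain with wild-type TIM10; 0% = yeast with DMSO and 100% = medium wells lacking yeast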
* hit, by the source's call; / = no result shown. Hits are enriched below; roughly 4% of the tested compounds scored in any of these assays.

SMILES	NALP3 yeast inh	tim10-1 inh	NALP1 yeast inh	tim23-1 inh	TIM10 inh	tim10-1 confirm	TIM10 conf
O=C(CSc1ccc(-c2cccc([N+](=O)[O-])c2)nn1)NC1CCCC1	-2.6	11.7	-16.0	21.0	-0.6	/	/
COc1cccc(NC(=O)Nc2ccc3c(c2)OCO3)c1	10.0	-25.0	13.1	-4.5	8.3	/	/
CCOC(=O)c1ccc(N2C(=O)CC(Sc3nnc(C)s3)C2=O)cc1 (stereo not given)	28.2	54.6*	39.6*	38.0	64.5*	77.7*	60.4*
CCC(=O)Nc1nc(C)c(-c2csc(Nc3ccccn3)n2)s1	0.8	40.5*	7.4	35.4	41.9*	29.6	47.0*
O=Cc1c(OCc2ccccc2)ccc2ccccc12	35.5	28.0	9.1	37.8	24.8	/	/
CC(=O)c1c(O)c2ccccc2n(C)c1=O	35.2	19.8	-32.3	32.2	26.1	/	/
CSCCC(NS(=O)(=O)c1ccc(C)cc1)C(=O)NCC(C)(C)N1CCOCC1 (stereo not given)	4.6	-11.8	/	-15.5	-4.9	/	/
CCN(CC)CCn1c2ccccc2c2cnc(N)c(C#N)c21	9.6	67.1*	5.2	41.3	85.9*	72.8*	85.5*
COC(=O)c1scc(C)c1NC(=O)c1ccccc1F	6.3	12.3	11.1	4.7	1.3	/	/
CCCCc1ccc(NC(=S)N2CCCC(C)C2)cc1 (stereo not given)	22.2	43.5*	16.6	36.1	44.6*	28.9	31.4*
COC(C/C=C/C(=O)[C@H](C)OCc1ccccc1)OC	10.7	51.7*	/	47.1	45.7*	47.7*	46.1*
COc1cccc(N(CC(=O)NC2CCCC2)C(=O)CCC(=O)Nc2cc(C)on2)c1	21.9	-4.5	-1.5	10.0	6.2	/	/
COc1ccc(C(=O)n2c(SC)nc3cc4c(cc32)OCCO4)cc1	26.2	43.4*	13.4	43.7	47.4*	37.5*	21.4
CN(C)C=Nc1ncc2c3ccccc3n(CCN(C)C)c2c1C#N	6.2	51.3*	-10.4	44.3	75.8*	64.0*	74.8*
CCN1CCN(c2cc3c(nn2)Oc2ccccc2N3C)CC1	12.0	44.2*	13.1	44.6	77.3*	56.7*	71.1*
Cc1cc(C)n(-c2nc(NCCO)c3c4c(sc3n2)CCCC4)n1	1.1	35.9	39.6	49.1	24.9	/	/
O=Cc1coc2c(ccc3ccccc32)c1=O	9.6	41.3*	18.4	43.6	58.1*	34.2*	78.5*
CSCC[C@H](NC(=O)C(C)Oc1ccc(Cl)cc1)c1nc2ccccc2[nH]1 (stereo not given in full)	-4.4	17.3	23.8	18.2	26.2	/	/
Cc1ccc(C(=O)C(C)OC(=O)CN2C(=O)NC3(CCCC3)C2=O)cc1C (stereo not given)	20.0	4.0	/	7.1	1.0	/	/
C=CCNc1nnc(SC2CC(=O)N(c3ccc(OCCC)cc3)C2=O)s1 (stereo not given)	18.9	63.0*	-27.9	45.6	67.6*	74.0*	69.4*
CC(C)OCCCN1CN(S(=O)(=O)c2cccs2)c2nc3ccccc3nc21	9.3	14.4	/	17.2	-16.5	/	/
CCOC(=O)N1CCN(C(=O)c2sc3nc(-c4ccc(F)cc4)cn3c2C)CC1	15.1	56.3*	-1.7	21.4	43.1*	38.2*	39.8*
Cc1cc(NCc2ccccn2)n2nc(C)c(-c3ccc(Cl)cc3)c2n1	17.3	17.9	3.5	17.1	27.5	/	/
CCOC(=O)C1CCN(C(=O)c2ccc(OCC(=O)Nc3cccc(C(F)(F)F)c3)c(OC)c2)CC1	15.6	54.7*	/	45.9	59.0*	65.8*	62.6*
COc1ccc(N2CCN(C(=O)c3ccc(Br)cc3)CC2)c([N+](=O)[O-])c1	40.0	54.2*	13.8	45.4	52.6*	47.9*	63.2*
CCN(CC)c1ccc(-n2cc3c(=O)n(C)c(=O)n(C)c3c2)cc1	25.2	40.0*	18.1	49.5	45.7*	31.0*	-3.1
CCCN(CCC)C(=O)Cn1c(=O)n(CCCCCC(=O)Nc2ccccc2)c(=O)c2sccc21	5.1	5.0	17.5	4.7	-12.4	/	/
